Test results: PubChem BioAssay AID1159580 (chemical genetic matrix, 2015)
In all, about 5,500 compounds went through this assay and about 2,000 (36%) were called active. Another 18% or so got no clear call; they are omitted. Cut-off read from the data, not from the text of the source: active = normalized growth mostly below about 0.91 (no sharp cut-off); inconclusive = no clear call, values can overlap the other calls; inactive = mostly above about 0.92. The list shows a part of the results.

Assay: chemical genetic growth profiling, strain panel (AID 1159580);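 note: tested at 20 µM; growth read once vehicle control cultures reached saturation at 30 °C; 1 = growth at the plate median or of vehicle wells; lower values mean less growth of the strain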
Details: S. cerevisiae deletion strains, growth OD

Measured: normalized growth

CC(=O)OC1CCC2(O)CC1(C)CCC1C2CC1(C)C (stereo not given)
inactive: locus YAL021C, strain ccr4, hits give low values 1 | locus YAL026C, strain drs2, hits give low values 1.05 | locus YAL030W, strain snc1, hits give low values 1.02 | locus YBL061C, strain skt5, hits give low values 1.02 | locus YBR009C, strain hhf1, hits give low values 1.03 | locus YBR021W, strain FUR4, hits give low values 1 | locus YBR023C, strain chs3, hits give low values 1.02 | locus YBR171W, strain sec66, hits give low values 1.03 | locus YBR229C, strain ROT2, hits give low values 0.949 | locus YBR231C, strain swc5, hits give low values 1.05 | locus YBR279W, strain paf1, hits give low values 1.01 | locus YCL011C, strain gbp2, hits give low values 1.03 | locus YCL016C, strain dcc1, hits give low values 1.02 | locus YCL029C, strain bik1, hits give low values 0.974 | locus YCL061C, strain MRC1, hits give low values 1.02 | locus YCL069W, strain vba3, hits give low values 1.03 | locus YCR088W, strain abp1, hits give low values 1.02 | locus YDL005C, strain med2, hits give low values 1.02 | locus YDL035C, strain GPR1, hits give low values 0.958 | locus YDL040C, strain nat1, hits give low values 1.02 | locus YDL074C, strain BRE1, hits give low values 0.989 | locus YDL101C, strain DUN1, hits give low values 0.992 | locus YDL185W, strain tfp1, hits give low values 0.968 | locus YDL192W, strain arf1, hits give low values 0.981 | locus YDR001C, strain nth1, hits give low values 1.02 | locus YDR069C, strain doa4, hits give low values 1.03 | locus YDR101C, strain arx1, hits give low values 0.973 | locus YDR137W, strain rgp1, hits give low values 0.988 | locus YDR159W, strain sac3, hits give low values 1.06 | locus YDR162C, strain NBP2, hits give low values 0.938 | locus YDR195W, strain ref2 1.01 | locus YDR297W, strain sur2, hits give low values 1.01 | locus YDR318W, strain mcm21, hits give low values 0.977 | locus YDR334W, strain swr1, hits give low values 1.03 | locus YDR335W, strain msn5, hits give low values 1.04 | locus YDR388W, hits give low values 0.965 | locus YDR392W, strain spt3, hits give low values 0.955 | locus YDR502C, strain sam2, hits give low values 1.02 | locus YEL003W, strain gim4, hits give low values 1.04 | locus YEL037C, strain rad23, hits give low values 1.02 | locus YEL061C, strain CIN8 (second series), hits give low values 1.03 | locus YER015W, strain faa2, hits give low values 1.02 | locus YER016W, strain bim1, hits give low values 1.03 | locus YER110C, hits give low values 0.973 | locus YER111C, strain swi4, hits give low values 1.02 | locus YER155C, strain BEM2 (second series), hits give low values 1.05 | locus YER155C, strain BEM2, hits give low values 0.982 | locus YER167W, strain BCK2, hits give low values 0.975 | locus YFR010W, strain ubp6, hits give low values 1.04 | locus YGL078C, strain dbp3, hits give low values 1.02 | locus YGL086W, strain mad1, hits give low values 0.996 | locus YGL167C, strain pmr1, hits give low values 1.02 | locus YGL173C, strain kem1, hits give low values 1.04 | locus YGL227W, strain vid30, hits give low values 1.03 | locus YGL240W, strain doc1, hits give low values 1.03 | locus YGL248W, strain PDE1, hits give low values 1.01 | locus YGL253W, strain hxk2, hits give low values 1.07 | locus YGR135W, strain pre9, hits give low values 1.07 | locus YGR229C, strain SMI1, hits give low values 0.914 | locus YGR252W, strain gcn5, hits give low values 1.05 | locus YHR013C, strain ard1, hits give low values 1.03 | locus YHR027C, strain rpn1, hits give low values 1.02 | locus YHR079C, strain IRE1 (second series), hits give low values 0.982 | locus YHR094C, strain hxt1, hits give low values 0.976 | locus YHR129C, strain ARP1, hits give low values 0.988 | locus YHR142W, strain chs7, hits give low values 1.03 | locus YHR200W, strain rpn10, hits give low values 0.999 | locus YIL066C, strain RNR3, hits give low values 0.961 | locus YIL073C, strain SPO22, hits give low values 1.03 | locus YIL125W, strain kgd1, hits give low values 0.986 | locus YIR030C, strain dcg1, hits give low values 0.972 | locus YJL092W, strain hpr5, hits give low values 1.03 | locus YJL095W, strain BCK1 (second series), hits give low values 1.04 | locus YJL095W, strain BCK1, hits give low values 1.02 | locus YJL115W, strain asf1, hits give low values 1.01 | locus YJL129C, strain trk1, hits give low values 1.01 | locus YJL134W, strain LCB3, hits give low values 0.974 | locus YJL154C, strain vps35, hits give low values 1.03 | locus YJL164C, strain tpk1, hits give low values 1 | locus YJL166W, strain qcr8, hits give low values 1.03 | locus YJL168C, strain set2, hits give low values 0.991 | locus YJL187C, strain SWE1 (second series), hits give low values 1.01 | locus YJL187C, strain SWE1, hits give low values 1.03 | locus YKL009W, strain mrt4, hits give low values 0.976 | locus YKL068W, hits give low values 0.984 | locus YKL085W, strain MDH1 (second series), hits give low values 0.979 | locus YKL085W, strain MDH1, hits give low values 0.979 | locus YKL160W, strain elf1, hits give low values 1.01 | locus YKL190W, strain CNB1, hits give low values 0.981 | locus YKR001C, strain vps1, hits give low values 0.977 | locus YKR026C, strain gcn3, hits give low values 1.03 | locus YKR091W, strain srl3, hits give low values 1.02 | locus YLL001W, strain dnm1, hits give low values 1 | locus YLL026W, hits give low values 1.01 | locus YLL041C, strain sdh2, hits give low values 1.02 | locus YLR027C, strain aat2, hits give low values 1.05 | locus YLR039C, strain RIC1, hits give low values 0.945 | locus YLR058C, strain SHM2, hits give low values 0.978 | locus YLR102C, strain apc9, hits give low values 0.996 | locus YLR221C, strain rsa3, hits give low values 1.05 | locus YLR258W, strain gsy2, hits give low values 1.04 | locus YLR262C, strain YPT6 (second series), hits give low values 1.03 | locus YLR268W, strain sec22, hits give low values 0.943 | locus YLR320W, strain mms22, hits give low values 1.05 | locus YLR330W, strain CHS5, hits give low values 0.987 | locus YLR342W, strain FKS1 (second series), hits give low values 0.97 | locus YLR342W, strain FKS1, hits give low values 1.02 | locus YLR357W, strain rsc2, hits give low values 1.03 | locus YLR370C, strain arc18, hits give low values 1.02 | locus YLR371W, strain rom2, hits give low values 1.02 | locus YLR384C, strain iki3, hits give low values 1.01 | locus YLR418C, strain cdc73, hits give low values 1.04 | locus YML016C, strain PPZ1, hits give low values 0.974 | locus YML032C, strain rad52, hits give low values 0.985 | locus YML120C, strain ndi1, hits give low values 0.999 | locus YML124C, strain tub3, hits give low values 0.982 | locus YMR058W, strain fet3, hits give low values 1.04 | locus YMR078C, strain ctf18, hits give low values 0.997 | locus YMR125W, strain sto1, hits give low values 0.998 | locus YMR129W, hits give low values 1.02 | locus YMR205C, strain PFK2, hits give low values 1.04 | locus YMR223W, strain ubp8, hits give low values 1.02 | locus YMR231W, strain pep5, hits give low values 1.02 | locus YMR263W, strain SAP30, hits give low values 0.984 | locus YMR307W, strain GAS1, hits give low values 0.926 | locus YNL067W, strain RPL9B, hits give low values 1.01 | locus YNL071W, strain lat1, hits give low values 1.03 | locus YNL209W, strain ssb2, hits give low values 1.01 | locus YNL233W, strain BNI4, hits give low values 1.05 | locus YNL248C, strain rpa49, hits give low values 1.03 | locus YNL250W, strain rad50, hits give low values 0.956 | locus YNL271C, strain bni1, hits give low values 0.991 | locus YNL298W, strain CLA4, hits give low values 0.967 | locus YNL307C, strain MCK1, hits give low values 1.01 | locus YNL322C, strain KRE1 (second series), hits give low values 1.01 | locus YNR049C, strain mso1, hits give low values 1.05 | locus YNR052C, strain pop2, hits give low values 1.04 | locus YOL006C, strain TOP1, hits give low values 0.973 | locus YOL012C, strain htz1 0.722 | locus YOL147C, strain pex11, hits give low values 0.985 | locus YOR001W, strain rrp6, hits give low values 1.06 | locus YOR061W, strain CKA2, hits give low values 0.957 | locus YOR069W, strain VPS5, hits give low values 0.983 | locus YOR070C, strain gyp1, hits give low values 1.03 | locus YOR080W, strain dia2, hits give low values 1.02 | locus YOR083W, strain WHI5, hits give low values 1.06 | locus YOR106W, strain vam3, hits give low values 1.02 | locus YOR136W, strain idh2, hits give low values 0.992 | locus YOR144C, strain elg1, hits give low values 0.988 | locus YOR184W, strain ser1, hits give low values 0.909 | locus YOR265W, strain rbl2, hits give low values 1.02 | locus YOR270C, strain vph1, hits give low values 1.13 | locus YOR290C, strain snf2, hits give low values 1.03 | locus YOR316C, strain cot1, hits give low values 0.992 | locus YPL051W, strain arl3, hits give low values 1.01 | locus YPL055C, strain LGE1, hits give low values 0.932 | locus YPL078C, strain atp4, hits give low values 1 | locus YPL106C, strain sse1, hits give low values 0.991 | locus YPL240C, strain hsp82, hits give low values 1.02 | locus YPL241C, strain CIN2, hits give low values 0.997 | locus YPR119W, strain clb2, hits give low values 0.989 | locus YPR141C, strain kar3, hits give low values 0.977 | locus YPR163C, strain tif3, hits give low values 0.989 | locus YPR167C, strain met16, hits give low values 0.993 | strain wtn01, hits give low values 0.958
